Screening results from PubChem.
Mcl1 Bid PPI: Mcl-1/Bid binding inhibitors, primary screen, biochemical, TR-FRET, 1536-well; Induced myeloid leukemia cell differentiation protein Mcl-1 (Homo sapiens), Q07820; TR-FRET Mcl-1/Bid-Dy647 peptide binding; inhibition, % at 21.7 µM; 220,000 tested, 0.97% active;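 active = compounds that cut the binding signal by more than half at the single screening dose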;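 also: His-tagged Mcl-1 with europium anti-His antibody binding Bid BH3 peptide; 0% = Mcl-1 plus peptide wells and 100% = peptide-only wells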
NOD2-RIPK2 inh: NOD2-RIPK2 binding disruptors in cells, primary screen, fluorescence, CHO cells, BLA complementation | Receptor-interacting serine/threonine-protein kinase 2 (Homo sapiens), O43353 | CCF4 ratio | inhibition, % at 4.98 µM | 360,000 tested, 0.38% active | AID 624267, 2012; in the data active = inhibition above about 21%;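 also: 0% = vehicle only and 100% = reference blocker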
Mcl1-Noxa inh: Mcl-1/Noxa binding inhibitors, primary screen, biochemical, TR-FRET, 1536-well; AID 1022, 2008; TR-FRET Mcl-1/Noxa peptide binding, 2 h; 220,000 tested, 1.5% active; inhibition, % at 21.7 µM; Induced myeloid leukemia cell differentiation protein Mcl-1 (Homo sapiens), Q07820;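 active = compounds that cut the protein-peptide binding signal by more than 50% relative to plate controls in a single-dose test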;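 also: His-tagged Mcl-1 with rhodamine Noxa BH3 peptide and terbium anti-His antibody; 0% = Mcl-1 plus Noxa peptide wells and 100% = peptide-only wells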
TLR9-MyD88 block: inhibitors of TLR9-MyD88 association in cells, primary screen, cell-based, CHO, BLA complementation, fluorescence; inhibition, % at 4.98 µM; AID 504734, 2011; 340,000 tested, 0.21% active; CCF4 FRET ratio;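 active = inhibition above the mean over all tested compounds plus 3 SD, cut at about 21% in these data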;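 also: 0% = DMSO only wells and 100% = clavulanate BLA inhibitor control wells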
TLR4-MyD88 BLA: inhibitors of TLR4-MyD88 association in cells, primary screen, cell-based, HeLa CL3-4, BLA complementation, FRET ratio; Toll-like receptor 4 (Homo sapiens) + Myeloid differentiation primary response protein …; HeLa CL3-4 TLR4/MyD88 BLA complementation; inhibition, % at 8.4 µM; 200,000 tested, 0.18% active; AID 861, 2007; in the data active = inhibition above about 25%;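 also: 0% = vehicle and 100% = reference inhibitor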
Mcl-1 Bim block: inhibitors of Bim peptide binding to Mcl-1, primary screen, biochemical, bead-based flow cytometry, multiplex; Induced myeloid leukemia cell differentiation protein Mcl-1 (Homo sapiens), Q07820; Bim peptide-Mcl-1 binding; inhibition, % at 10 µM; 190,000 tested, 0.1% active; AID 1009, 2008; in the data active = inhibition above about 40%;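 also: 0% = no compound tracer wells and 100% = peptide blocker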
Active calls of the source: *; . = not tested or not shown. Shown are actives, neighbours in structure and some others; about 1.8% of the full set was active somewhere.

SMILES	Mcl1 Bid PPI	NOD2-RIPK2 inh	Mcl1-Noxa inh	TLR9-MyD88 block	TLR4-MyD88 BLA	Mcl-1 Bim block
CCN1CCCC1CNc1ncnc2c1[nH]c1ccc(Cl)cc12 (stereo not drawn)	6	7	73*	-5	-4	-2
CNNC(=O)C(=O)NNS(=O)(=O)c1ccccc1	86*	-9	-3	-13	-1	-1
Cc1cc(C(=O)Nc2cccc(S(=O)(=O)N3CCCCC3)c2)c2ccccc2n1	-10	5	65*	10	-10	0
CC(=O)Nc1ccc(Cl)c(C(N)=O)c1	14	-7	24	-4	-9	-2
O=C(N/N=C/c1ccc(O)cc1O)c1ccc(CN2C(=O)c3cccc4cccc2c34)cc1	-46	-2	78*	-10	1	-1
COC(=O)c1ccc(OCCCCN2CC(C)OC(C)C2)cc1 (stereo not drawn)	52*	-8	32	-12	9	-1
N#C/C(=C\c1ccc(Cl)c([N+](=O)[O-])c1)c1ccccn1	-15	8	-6	6	25	-1
O=c1oc2ccccc2cc1-c1ccccc1	-6	-22	-19	14	-8	8
CCOc1ccc(N=c2scc(-c3ccccc3)n2CCO)cc1	8	4	14	1	1	-7
Cc1ccc(C(C)C)cc1NC(=O)Nc1ccc([N+](=O)[O-])cc1	85*	-8	18	-8	.	.
O=C(Nc1ccc2nc(-c3ccco3)c(-c3ccco3)nc2c1)N1CCN(c2ccccn2)CC1	-55	1	64*	6	-21	15
CC(OC(=O)CCCN=C1NS(=O)(=O)c2ccccc21)C(=O)NC1CCCCC1C (stereo not drawn)	.	9	.	10	.	.
CCN(CC)C(=O)C1CCCN(c2ccc([N+](=O)[O-])cc2/C=N/NC(=O)c2cccc([N+](=O)[O-])c2)C1 (stereo not drawn)	63*	-6	33	-1	3	0
Cc1nc2ccccn2c1-c1ccnc(=S)[nH]1	-30	1	57*	-3	.	.
CCOc1cc(N2CCOCC2)c(OCC)cc1NC(=O)CCS(=O)(=O)c1ccc(Cl)cc1	101*	-5	19	6	-3	0
CC1(C)CC(=O)C(/C=N/c2ccccn2)=C(O)C1	-31	-9	-5	3	-2	-4
CC(=O)c1cc(O)c2ccccc2c1O	24	1	80*	-3	.	.
O=[N+]([O-])c1ccc(O)c(C=NNc2ccc(S(=O)(=O)O)cc2)c1	.	1	.	3	.	.
COc1ccc2[nH]c3c(=O)n(Cc4ccc(C(=O)N5CCCCCC5)cc4)c(=S)[nH]c3c2c1	-10	-4	60*	8	14	-3
O=C(c1ccccc1)N1CCN(C2CCCCCC2)CC1	66*	-3	27	6	3	-1
CC1CCN(C(=O)NC(=O)c2ccc(Cl)cc2)CC1	.	-1	.	-1	.	.
CCOc1ccc(C(=O)NC(=S)Nc2ccc(N3CCC(C)CC3)cc2)cc1[N+](=O)[O-]	54*	-9	45	-6	-6	-3
CCOc1cccc(C(=O)Nc2ccc(N(CC)CC)cc2)c1	-30	-4	65*	-7	6	0
COc1ccc(CN(C)S(=O)(=O)c2nnc(NC(=O)c3cccc(C)c3)s2)cc1OC	.	-4	.	6	.	.
O=C(CSc1ccc(Cl)cc1)N1CCN(c2ccc([N+](=O)[O-])cc2Cl)CC1	-4	5	-1	7	-6	-1
CC1(C)C2CCC(CN)C1C2 (stereo not drawn)	.	3	.	-1	.	.
NC(=O)c1ccc(N=Nc2c(-c3ccccc3)[nH]n(-c3ccccc3)c2=O)cc1	-7	.	-1	.	-2	-2
